Assay results: article PMC7862700, “An all-to-all approach to the identification of sequence-specific readers for epigenetic DNA modifications on cytosine”

How the values were obtained:
Test in all cases: DAPPL (digital affinity profiling via proximity ligation, sequencing); 10 mM Tris-HCl pH 7.5, 50 mM NaCl, 1 mM DTT, 4% glycerol, room temperature, 30 min; GST-TFs on glutathione beads, 16-mer random dsDNA library, 0.1% formaldehyde crosslink after washing; high values mean tight binding
Conditions in all cases: protein: recombinant; tags: N-terminal GST; dsDNA, one strand shown
FLI1 = target: T1, FLI1 (Homo sapiens, UniProt Q01543 1-452)
T1 sequence: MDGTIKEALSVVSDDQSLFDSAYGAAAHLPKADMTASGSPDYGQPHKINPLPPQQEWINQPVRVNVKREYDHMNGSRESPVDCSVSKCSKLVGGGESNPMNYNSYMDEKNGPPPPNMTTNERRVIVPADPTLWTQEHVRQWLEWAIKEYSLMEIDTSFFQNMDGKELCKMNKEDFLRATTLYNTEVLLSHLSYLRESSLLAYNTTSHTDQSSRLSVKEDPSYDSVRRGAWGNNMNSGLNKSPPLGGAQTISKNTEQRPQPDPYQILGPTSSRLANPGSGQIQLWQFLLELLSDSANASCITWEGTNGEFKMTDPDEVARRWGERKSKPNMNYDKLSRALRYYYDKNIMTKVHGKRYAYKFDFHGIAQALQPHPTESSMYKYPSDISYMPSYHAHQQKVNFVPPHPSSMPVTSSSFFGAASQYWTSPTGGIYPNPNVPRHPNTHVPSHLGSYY
Outline: (§1)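 Beads coated with glutathione captured GST-fused human transcription factors that had been expressed in yeast, and the factors were then given DNA barcodes and pooled with a tag-only sample. The pools were incubated with 200 nmole of a random double-stranded 16-mer DNA library in Tris/NaCl/DTT/glycerol buffer for 30 min at room temperature, washed, crosslinked with 0.1% formaldehyde and proximity-ligated with BsaI/T4 ligase at 37 °C for 1 h. PCR amplification and Illumina NextSeq500 sequencing came last. Binding signal is each hexamer's read frequency for a factor divided by its frequency for the tag-only sample.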

ELK1 = target: T2, ELK1 (Homo sapiens, UniProt P19419 1-428)
T2 sequence: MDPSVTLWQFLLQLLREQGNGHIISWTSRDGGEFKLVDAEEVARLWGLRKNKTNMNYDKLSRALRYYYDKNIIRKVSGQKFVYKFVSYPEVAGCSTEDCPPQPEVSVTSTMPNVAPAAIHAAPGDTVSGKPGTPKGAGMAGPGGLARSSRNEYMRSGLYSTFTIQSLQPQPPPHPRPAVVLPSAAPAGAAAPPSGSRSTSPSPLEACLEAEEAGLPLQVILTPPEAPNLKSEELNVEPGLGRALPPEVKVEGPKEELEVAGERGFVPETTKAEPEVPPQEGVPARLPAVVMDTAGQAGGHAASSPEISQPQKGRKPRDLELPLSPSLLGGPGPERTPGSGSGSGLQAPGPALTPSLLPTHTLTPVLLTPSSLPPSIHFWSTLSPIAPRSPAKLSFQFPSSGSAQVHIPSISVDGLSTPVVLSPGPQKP
Outline: as §1

GABPA = target: T3, GABPA (Homo sapiens, UniProt Q06546 1-454)
T3 sequence: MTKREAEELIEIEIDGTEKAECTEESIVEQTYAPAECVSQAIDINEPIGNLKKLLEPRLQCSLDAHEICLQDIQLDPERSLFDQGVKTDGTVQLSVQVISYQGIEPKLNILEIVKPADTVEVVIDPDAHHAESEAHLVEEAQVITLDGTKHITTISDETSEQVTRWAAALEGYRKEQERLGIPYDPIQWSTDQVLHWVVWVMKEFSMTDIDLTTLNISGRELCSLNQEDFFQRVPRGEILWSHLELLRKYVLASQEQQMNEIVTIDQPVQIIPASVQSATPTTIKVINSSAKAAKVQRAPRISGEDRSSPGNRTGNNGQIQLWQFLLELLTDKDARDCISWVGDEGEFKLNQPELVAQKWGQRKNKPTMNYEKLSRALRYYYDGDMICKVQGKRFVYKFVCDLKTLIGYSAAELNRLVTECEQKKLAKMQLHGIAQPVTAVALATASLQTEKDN
Outline: as §1

ERG = target: T4, ERG (Homo sapiens, UniProt P11308 1-479)
T4 sequence: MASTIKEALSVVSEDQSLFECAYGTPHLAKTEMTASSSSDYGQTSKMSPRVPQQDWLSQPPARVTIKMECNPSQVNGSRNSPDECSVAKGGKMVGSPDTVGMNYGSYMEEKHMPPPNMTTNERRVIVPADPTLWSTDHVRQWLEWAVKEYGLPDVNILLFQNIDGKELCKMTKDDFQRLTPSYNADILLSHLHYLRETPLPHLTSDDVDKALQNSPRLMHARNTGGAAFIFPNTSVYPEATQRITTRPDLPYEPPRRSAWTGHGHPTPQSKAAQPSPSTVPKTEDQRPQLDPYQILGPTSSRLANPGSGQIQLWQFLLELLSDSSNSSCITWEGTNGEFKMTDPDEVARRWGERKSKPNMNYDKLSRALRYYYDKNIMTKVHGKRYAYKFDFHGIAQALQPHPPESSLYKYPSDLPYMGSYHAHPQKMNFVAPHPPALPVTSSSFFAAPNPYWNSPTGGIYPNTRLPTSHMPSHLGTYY
Outline: as §1

ELF1 = ELF1 (Homo sapiens, UniProt P32519 1-619)
Outline: as §1

EHF = target: T5, EHF (Homo sapiens, UniProt Q9NZC4 1-300)
T5 sequence: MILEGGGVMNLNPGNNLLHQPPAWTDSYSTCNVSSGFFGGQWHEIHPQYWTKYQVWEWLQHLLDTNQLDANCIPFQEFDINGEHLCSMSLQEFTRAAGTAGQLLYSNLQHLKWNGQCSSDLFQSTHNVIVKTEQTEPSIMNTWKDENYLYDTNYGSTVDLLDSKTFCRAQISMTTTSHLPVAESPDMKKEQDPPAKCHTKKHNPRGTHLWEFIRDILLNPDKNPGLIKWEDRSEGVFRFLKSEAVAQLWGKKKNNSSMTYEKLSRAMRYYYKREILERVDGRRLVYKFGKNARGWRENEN
Outline: as §1

SPI1 = SPI1 (Homo sapiens, UniProt P17947 1-270)
Outline: as §1

SPIB = SPIB (Homo sapiens, UniProt Q01892 1-262)
Outline: as §1

ELK3 = target: T6, ELK3 (Homo sapiens, UniProt P41970 1-407)
T6 sequence: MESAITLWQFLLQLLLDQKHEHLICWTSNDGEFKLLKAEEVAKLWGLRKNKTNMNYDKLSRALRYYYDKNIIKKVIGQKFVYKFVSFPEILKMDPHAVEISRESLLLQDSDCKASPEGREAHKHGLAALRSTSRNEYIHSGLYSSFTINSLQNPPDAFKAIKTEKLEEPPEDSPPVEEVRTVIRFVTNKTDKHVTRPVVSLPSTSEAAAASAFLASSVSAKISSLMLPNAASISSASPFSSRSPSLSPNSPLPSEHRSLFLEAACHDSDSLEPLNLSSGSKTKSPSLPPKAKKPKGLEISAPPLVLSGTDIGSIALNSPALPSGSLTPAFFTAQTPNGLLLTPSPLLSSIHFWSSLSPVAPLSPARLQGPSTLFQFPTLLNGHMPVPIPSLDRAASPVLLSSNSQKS
Outline: as §1

Chain of SPIB (Q01892 whole entry): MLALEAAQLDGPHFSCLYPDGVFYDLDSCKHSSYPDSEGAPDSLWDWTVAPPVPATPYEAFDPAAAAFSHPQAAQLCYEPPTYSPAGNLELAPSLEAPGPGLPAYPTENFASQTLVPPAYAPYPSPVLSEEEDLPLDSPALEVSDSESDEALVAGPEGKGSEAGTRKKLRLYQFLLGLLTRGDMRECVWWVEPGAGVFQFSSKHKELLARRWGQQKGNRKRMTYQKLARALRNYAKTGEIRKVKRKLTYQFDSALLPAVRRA
Chain of ELF1 (P32519 whole entry): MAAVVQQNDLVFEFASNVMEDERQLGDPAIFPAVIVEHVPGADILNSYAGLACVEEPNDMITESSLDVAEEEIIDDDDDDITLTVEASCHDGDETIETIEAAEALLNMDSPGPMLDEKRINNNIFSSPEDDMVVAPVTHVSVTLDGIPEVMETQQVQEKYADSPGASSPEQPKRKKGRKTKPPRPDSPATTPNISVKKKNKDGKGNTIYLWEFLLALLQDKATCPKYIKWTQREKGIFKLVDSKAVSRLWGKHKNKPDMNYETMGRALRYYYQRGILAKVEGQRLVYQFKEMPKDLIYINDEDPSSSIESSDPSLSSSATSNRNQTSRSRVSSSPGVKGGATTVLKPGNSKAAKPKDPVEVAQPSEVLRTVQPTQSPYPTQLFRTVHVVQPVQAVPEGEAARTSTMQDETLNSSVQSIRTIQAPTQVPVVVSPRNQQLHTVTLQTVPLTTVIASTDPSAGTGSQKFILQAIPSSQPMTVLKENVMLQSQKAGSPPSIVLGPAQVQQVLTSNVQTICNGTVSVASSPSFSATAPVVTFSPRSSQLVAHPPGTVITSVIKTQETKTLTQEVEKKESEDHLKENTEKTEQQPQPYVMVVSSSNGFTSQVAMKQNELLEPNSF

Sequence: TTTGGG
- binding signal (FLI1): 1.27 fold enrichment (6-mer frequency, TF over GST control)
- binding signal (ELK1): 1.34 fold enrichment (6-mer frequency, TF over GST control)
- binding signal (GABPA): 1.37 fold enrichment (6-mer frequency, TF over GST control)
- binding signal (ERG): 1.25 fold enrichment (6-mer frequency, TF over GST control)
- binding signal (ELF1): 1.25 fold enrichment (6-mer frequency, TF over GST control)
- binding signal (EHF): 1.28 fold enrichment (6-mer frequency, TF over GST control)
- binding signal (SPI1): 1.4 fold enrichment (6-mer frequency, TF over GST control)
- binding signal (SPIB): 1.18 fold enrichment (6-mer frequency, TF over GST control)
- binding signal (ELK3): 1.29 fold enrichment (6-mer frequency, TF over GST control)

Sequence: AAAAAC
- binding signal (FLI1): 1.31 fold enrichment (6-mer frequency, TF over GST control)
- binding signal (ELK1): 1.12 fold enrichment (6-mer frequency, TF over GST control)
- binding signal (GABPA): 1.26 fold enrichment (6-mer frequency, TF over GST control)
- binding signal (ERG): 1.26 fold enrichment (6-mer frequency, TF over GST control)
- binding signal (ELF1): 1.23 fold enrichment (6-mer frequency, TF over GST control)
- binding signal (EHF): 1.28 fold enrichment (6-mer frequency, TF over GST control)
- binding signal (SPI1): 1.46 fold enrichment (6-mer frequency, TF over GST control)
- binding signal (SPIB): 1.24 fold enrichment (6-mer frequency, TF over GST control)
- binding signal (ELK3): 1.31 fold enrichment (6-mer frequency, TF over GST control)

Sequence: TCGCAA
- binding signal (FLI1): 1.21 fold enrichment (6-mer frequency, TF over GST control)
- binding signal (ELK1): 1.22 fold enrichment (6-mer frequency, TF over GST control)
- binding signal (GABPA): 1.19 fold enrichment (6-mer frequency, TF over GST control)
- binding signal (ERG): 1.16 fold enrichment (6-mer frequency, TF over GST control)
- binding signal (ELF1): 1.19 fold enrichment (6-mer frequency, TF over GST control)
- binding signal (EHF): 1.18 fold enrichment (6-mer frequency, TF over GST control)
- binding signal (SPI1): 1.03 fold enrichment (6-mer frequency, TF over GST control)
- binding signal (SPIB): 1.08 fold enrichment (6-mer frequency, TF over GST control)
- binding signal (ELK3): 1.06 fold enrichment (6-mer frequency, TF over GST control)

Sequence: TACCCA
- binding signal (FLI1): 1.01 fold enrichment (6-mer frequency, TF over GST control)
- binding signal (ELK1): 1.09 fold enrichment (6-mer frequency, TF over GST control)
- binding signal (GABPA): 1.12 fold enrichment (6-mer frequency, TF over GST control)
- binding signal (ERG): 1.03 fold enrichment (6-mer frequency, TF over GST control)
- binding signal (ELF1): 1.07 fold enrichment (6-mer frequency, TF over GST control)
- binding signal (EHF): 1.05 fold enrichment (6-mer frequency, TF over GST control)
- binding signal (SPI1): 1.09 fold enrichment (6-mer frequency, TF over GST control)
- binding signal (SPIB): 1.1 fold enrichment (6-mer frequency, TF over GST control)
- binding signal (ELK3): 1.09 fold enrichment (6-mer frequency, TF over GST control)

Sequence: GCCCCT
- binding signal (FLI1): 1.22 fold enrichment (6-mer frequency, TF over GST control)
- binding signal (ELK1): 1.2 fold enrichment (6-mer frequency, TF over GST control)
- binding signal (GABPA): 1.24 fold enrichment (6-mer frequency, TF over GST control)
- binding signal (ERG): 1.23 fold enrichment (6-mer frequency, TF over GST control)
- binding signal (ELF1): 1.37 fold enrichment (6-mer frequency, TF over GST control)
- binding signal (EHF): 1.43 fold enrichment (6-mer frequency, TF over GST control)
- binding signal (SPI1): 1.29 fold enrichment (6-mer frequency, TF over GST control)
- binding signal (SPIB): 1.21 fold enrichment (6-mer frequency, TF over GST control)
- binding signal (ELK3): 1.36 fold enrichment (6-mer frequency, TF over GST control)

Sequence: CAGGAT
- binding signal (FLI1): 1.23 fold enrichment (6-mer frequency, TF over GST control)
- binding signal (ELK1): 1.16 fold enrichment (6-mer frequency, TF over GST control)
- binding signal (GABPA): 1.13 fold enrichment (6-mer frequency, TF over GST control)
- binding signal (ERG): 1.2 fold enrichment (6-mer frequency, TF over GST control)
- binding signal (ELF1): 1.14 fold enrichment (6-mer frequency, TF over GST control)
- binding signal (EHF): 1.19 fold enrichment (6-mer frequency, TF over GST control)
- binding signal (SPI1): 1.1 fold enrichment (6-mer frequency, TF over GST control)
- binding signal (SPIB): 1.29 fold enrichment (6-mer frequency, TF over GST control)
- binding signal (ELK3): 1.04 fold enrichment (6-mer frequency, TF over GST control)

Sequence: CACTAT
- binding signal (FLI1): 1.23 fold enrichment (6-mer frequency, TF over GST control)
- binding signal (ELK1): 1.18 fold enrichment (6-mer frequency, TF over GST control)
- binding signal (GABPA): 1.31 fold enrichment (6-mer frequency, TF over GST control)
- binding signal (ERG): 1.18 fold enrichment (6-mer frequency, TF over GST control)
- binding signal (ELF1): 1.26 fold enrichment (6-mer frequency, TF over GST control)
- binding signal (EHF): 1.16 fold enrichment (6-mer frequency, TF over GST control)
- binding signal (SPI1): 1.25 fold enrichment (6-mer frequency, TF over GST control)
- binding signal (SPIB): 1.17 fold enrichment (6-mer frequency, TF over GST control)
- binding signal (ELK3): 1.24 fold enrichment (6-mer frequency, TF over GST control)
